# “And” between values parts separate entries of the source, which are not always exact repeats. Identical values can stand only once. Inconclusive results are not listed. Where a structure was tested more than once in an assay, its records may differ in their call. The source made the active and inactive calls. Rule for the calls, unless noted: active = hit-call score of the fitted dose curve at least 0.9, where 1 is the maximum; inconclusive = response in the unintended direction; inactive = score below 0.9.
# What was measured:
# [1] = tested on: guinea pig Dopamine Transporter (DAT), gene 100714898; experiment: NVS_TR_gDAT: NovaScreen (NVS) Transporter Assay for guinea pig Dopamine Transporter (DAT) (AID 2283369);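 note: active compounds lower bound radioligand signal relative to DMSO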
# In short: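 Radioligand displacement on membranes from guinea pig striatum, 2 h exposure, bound label counted by filtration and scintillation. Tested at 25 uM in duplicate, then actives in concentration series to 50 uM; DMSO as negative control.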
# [2] = target: human Dopamine Transporter (DAT), SLC6A3 (gene 6531) (UniProt Q01959); experiment: NVS_TR_hDAT: NovaScreen (NVS) Transporter Assay for human Dopamine Transporter (DAT) (AID 2283374);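 note: activity means loss of bound radioligand signal relative to DMSO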
# Chain of human Dopamine Transporter (DAT), SLC6A3 (gene 6531) (Q01959 whole entry, looked up): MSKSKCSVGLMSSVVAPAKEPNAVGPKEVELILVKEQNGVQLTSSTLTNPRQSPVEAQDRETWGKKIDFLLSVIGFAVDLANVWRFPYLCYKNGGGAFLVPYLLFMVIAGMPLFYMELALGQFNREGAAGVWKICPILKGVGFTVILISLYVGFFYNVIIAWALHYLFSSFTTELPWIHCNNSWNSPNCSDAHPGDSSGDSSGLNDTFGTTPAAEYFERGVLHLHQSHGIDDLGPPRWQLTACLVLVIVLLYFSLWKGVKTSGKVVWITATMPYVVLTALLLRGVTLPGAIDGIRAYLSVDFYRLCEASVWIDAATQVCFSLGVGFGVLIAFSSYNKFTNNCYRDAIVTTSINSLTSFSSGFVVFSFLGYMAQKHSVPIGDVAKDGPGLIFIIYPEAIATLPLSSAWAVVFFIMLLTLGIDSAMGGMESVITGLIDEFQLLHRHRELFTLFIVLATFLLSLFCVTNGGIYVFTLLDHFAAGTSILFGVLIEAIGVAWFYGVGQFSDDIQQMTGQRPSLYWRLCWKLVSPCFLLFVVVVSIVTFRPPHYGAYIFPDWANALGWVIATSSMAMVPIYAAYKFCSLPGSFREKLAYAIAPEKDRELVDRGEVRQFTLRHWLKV
# In short: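 hDAT membranes + tritiated/iodinated radioligand, competitive displacement; 1 h; filter scintillation readout. Single conc 25 uM (duplicate), then conc-response for actives. DMSO = negative control.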
# [3] = target: human Norepinephrine Transporter (NET), SLC6A2 (gene 6530) (UniProt P23975); experiment: NVS_TR_hNET: NovaScreen (NVS) Transporter Assay for human Norepinephrine Transporter (NET) (AID 2283377);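 note: cell-free membrane protein extracted from CHO cells expressing human NET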;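 for AC50: displacement of radioligand from human NET seen as loss of scintillation signal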
# Chain of human Norepinephrine Transporter (NET), SLC6A2 (gene 6530) (P23975 whole entry, looked up): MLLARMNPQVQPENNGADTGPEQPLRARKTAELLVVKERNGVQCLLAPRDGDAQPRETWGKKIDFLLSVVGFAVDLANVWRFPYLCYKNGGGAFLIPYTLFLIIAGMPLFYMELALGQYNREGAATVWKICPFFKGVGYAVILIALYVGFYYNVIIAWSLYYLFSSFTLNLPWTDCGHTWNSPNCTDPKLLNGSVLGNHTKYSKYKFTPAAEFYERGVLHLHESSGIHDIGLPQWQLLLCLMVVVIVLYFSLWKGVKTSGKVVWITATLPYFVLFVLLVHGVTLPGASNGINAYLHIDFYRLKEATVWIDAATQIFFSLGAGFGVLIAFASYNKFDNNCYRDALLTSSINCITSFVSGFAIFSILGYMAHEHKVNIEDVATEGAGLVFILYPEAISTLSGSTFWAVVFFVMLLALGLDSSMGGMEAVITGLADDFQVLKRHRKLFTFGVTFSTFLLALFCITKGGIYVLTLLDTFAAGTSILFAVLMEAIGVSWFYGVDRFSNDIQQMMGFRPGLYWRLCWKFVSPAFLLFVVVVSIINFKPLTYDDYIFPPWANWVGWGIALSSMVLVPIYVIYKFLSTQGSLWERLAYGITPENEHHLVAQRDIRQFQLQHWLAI
# In short: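 CHO cell extracts expressing the transporter; tritiated or iodinated tracer displaced competitively; filtration plus scintillation readout at 1 h. Single-point duplicates at 25 uM, concentration series for follow-up; activity = signal drop relative to DMSO.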
# [4] = target: rat Androgen Receptor (AR), Ar (gene 24208) (UniProt P15207); experiment: NVS_NR_rAR: NovaScreen (NVS) Nuclear Receptor Binding Assay for rat Androgen Receptor (AR) (AID 2283366)
# In short: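 Actives from a duplicate single-concentration (25 uM) primary run went on to concentration series. Displacement of radioligand was counted by filtration and scintillation, 18 h post-dose, using prostate extracts from testosterone-pretreated rats, with DMSO as baseline.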
# [5] = target: Peroxisome proliferator-activated receptor gamma (Homo sapiens) (UniProt P37231); experiment: NVS_NR_hPPARg: NovaScreen (NVS) Nuclear Receptor Binding Assay for human Peroxisome Proliferator-activated Receptor gamma (PPARg) (AID 2283370)
# Chain of Peroxisome proliferator-activated receptor gamma (Homo sapiens) (P37231 whole entry, looked up): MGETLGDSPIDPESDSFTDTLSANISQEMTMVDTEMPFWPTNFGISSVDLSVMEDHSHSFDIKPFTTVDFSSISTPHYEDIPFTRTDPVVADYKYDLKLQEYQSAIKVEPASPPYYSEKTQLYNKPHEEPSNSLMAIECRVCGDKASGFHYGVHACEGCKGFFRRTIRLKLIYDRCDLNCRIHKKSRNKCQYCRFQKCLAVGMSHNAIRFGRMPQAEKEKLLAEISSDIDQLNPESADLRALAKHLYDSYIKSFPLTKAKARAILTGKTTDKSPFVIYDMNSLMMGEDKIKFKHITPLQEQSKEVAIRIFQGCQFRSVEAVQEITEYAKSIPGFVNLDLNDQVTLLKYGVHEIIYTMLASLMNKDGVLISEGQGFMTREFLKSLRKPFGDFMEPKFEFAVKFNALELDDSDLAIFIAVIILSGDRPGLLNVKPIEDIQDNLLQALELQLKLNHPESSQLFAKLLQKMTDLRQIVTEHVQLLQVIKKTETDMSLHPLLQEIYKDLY
# In short: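 Fluorescence polarization readout of ligand binding to extracted human PPARg, measured at 2 h. Duplicate single-point screen at 25 uM, then concentration-series retesting; activity defined as signal loss versus DMSO.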
# [6] = target: mouse Estrogen Receptor alpha (Era), Esr1 (gene 13982) (UniProt P19785); experiment: NVS_NR_mERa: NovaScreen (NVS) Nuclear Receptor Binding Assay for mouse Estrogen Receptor alpha (Era) (AID 2283378);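 note: hit means loss of bound radioligand signal relative to DMSO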
# Chain of mouse Estrogen Receptor alpha (Era), Esr1 (gene 13982) (P19785 whole entry, looked up): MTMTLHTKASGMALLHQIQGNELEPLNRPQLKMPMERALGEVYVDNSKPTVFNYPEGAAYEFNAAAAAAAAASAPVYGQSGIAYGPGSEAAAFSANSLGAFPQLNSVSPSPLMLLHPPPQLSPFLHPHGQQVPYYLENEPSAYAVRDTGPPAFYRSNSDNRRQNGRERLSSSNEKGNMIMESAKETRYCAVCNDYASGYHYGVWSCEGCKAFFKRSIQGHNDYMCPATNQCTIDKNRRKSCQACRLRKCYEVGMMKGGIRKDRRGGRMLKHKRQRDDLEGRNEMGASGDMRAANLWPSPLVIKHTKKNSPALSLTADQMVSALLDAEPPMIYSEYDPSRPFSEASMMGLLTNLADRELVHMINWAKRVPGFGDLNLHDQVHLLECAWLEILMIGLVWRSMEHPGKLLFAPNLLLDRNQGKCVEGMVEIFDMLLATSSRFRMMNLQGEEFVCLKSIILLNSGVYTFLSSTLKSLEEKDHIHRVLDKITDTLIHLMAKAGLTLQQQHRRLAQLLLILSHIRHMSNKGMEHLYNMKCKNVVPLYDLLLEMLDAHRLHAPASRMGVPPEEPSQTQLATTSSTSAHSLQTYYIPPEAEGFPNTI
# In short: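 Filter radiodetection of radioligand displacement from extracted receptor protein, measured 18 h post-dose. Single 25 uM concentration in duplicate initially, with concentration-series follow-up. Binding loss fitted relative to DMSO.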
# [7] = target: Estrogen receptor beta (Homo sapiens) (UniProt Q92731); experiment: OT_ER_ERbERb_1440: Odyssey Thera (OT) 24-hour HEK293T Protein-Complementation Assay for Estrogen Receptor-beta/-beta Homodimer (AID 2283380);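 note: scored as signal increase over DMSO baseline for both agonists and antagonists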
# Chain of Estrogen receptor beta (Homo sapiens) (Q92731 whole entry, looked up, the tested form may be a part): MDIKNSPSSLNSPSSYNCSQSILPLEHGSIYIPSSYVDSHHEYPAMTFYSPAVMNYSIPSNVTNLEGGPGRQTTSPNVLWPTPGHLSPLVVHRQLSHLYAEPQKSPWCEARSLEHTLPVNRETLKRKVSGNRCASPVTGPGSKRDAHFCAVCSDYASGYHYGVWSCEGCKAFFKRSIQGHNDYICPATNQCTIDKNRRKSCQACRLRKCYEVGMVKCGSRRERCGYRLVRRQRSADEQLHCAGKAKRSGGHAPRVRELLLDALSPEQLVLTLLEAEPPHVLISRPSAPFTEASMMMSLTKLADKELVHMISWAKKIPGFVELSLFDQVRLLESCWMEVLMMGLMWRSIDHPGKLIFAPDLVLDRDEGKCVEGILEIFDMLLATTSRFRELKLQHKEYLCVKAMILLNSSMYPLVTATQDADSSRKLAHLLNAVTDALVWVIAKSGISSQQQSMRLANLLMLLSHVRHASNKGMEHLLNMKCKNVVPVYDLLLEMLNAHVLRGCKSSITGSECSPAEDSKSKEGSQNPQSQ
# In short: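 HEK293T cells stably expressing ER beta LBD (aa 310-547) homodimer fragment-complementation reporter, dosed 24 h. Cells formaldehyde-fixed, Draq5-stained; gain in nuclear (agonist) or nuclear plus cytoplasmic (antagonist) fluorescence versus DMSO read by laser scanning cytometry.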
# [8] = target: Estrogen receptor (Homo sapiens) (UniProt P03372); experiment: OT_ERa_GFPERaERE_0480: Odyssey Thera (OT) 8-hour HeLa Transcription Induction Assay for Estrogen Receptor (AID 2283381; active = hit-call score of the fitted dose curve at least 0.9, where 1 is the maximum; inactive = score below 0.9)
# Chain of Estrogen receptor (Homo sapiens) (P03372 whole entry, looked up): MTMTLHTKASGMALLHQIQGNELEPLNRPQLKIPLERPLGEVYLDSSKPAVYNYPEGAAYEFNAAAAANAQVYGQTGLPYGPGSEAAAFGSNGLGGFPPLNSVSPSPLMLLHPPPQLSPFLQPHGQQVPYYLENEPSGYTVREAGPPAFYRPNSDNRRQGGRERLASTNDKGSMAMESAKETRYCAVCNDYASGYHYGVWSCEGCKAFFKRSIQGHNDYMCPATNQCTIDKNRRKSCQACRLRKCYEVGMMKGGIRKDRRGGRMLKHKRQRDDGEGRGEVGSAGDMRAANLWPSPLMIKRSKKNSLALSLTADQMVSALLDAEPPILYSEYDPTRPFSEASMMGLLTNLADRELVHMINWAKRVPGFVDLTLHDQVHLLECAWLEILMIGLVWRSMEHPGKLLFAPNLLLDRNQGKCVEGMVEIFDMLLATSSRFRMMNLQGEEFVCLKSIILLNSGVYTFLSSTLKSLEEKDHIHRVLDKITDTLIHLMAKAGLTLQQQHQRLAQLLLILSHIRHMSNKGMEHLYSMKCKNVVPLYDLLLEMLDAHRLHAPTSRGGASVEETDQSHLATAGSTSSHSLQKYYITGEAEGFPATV
# In short: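 Human cervical HeLa cells were treated for 8 hours, after which ERE-driven GFP induction was measured by fluorescence microscopy; increases over DMSO baseline defined activity.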
# [9] = target: Estrogen receptor (Homo sapiens) (UniProt P03372); experiment: OT_ERa_GFPERaERE_0120: Odyssey Thera (OT) 2-hour HeLa Transcription Induction Assay for Estrogen Receptor (AID 2283382)
# In short: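 Cells (human cervical HeLa) receive compound, incubate 2 hours, then are imaged for fluorescent reporter induction. Images are quantified by high content analysis, and activity is fitted as gain of signal against DMSO.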
# [10] = target: Retinoic acid receptor RXR-alpha (Homo sapiens) (UniProt P19793); experiment: OT_NURR1_NURR1RXRa_0480: Odyssey Thera (OT) 8-hour HEK293T Protein Complementation Assay for Nurr1/retinoid X receptor (RXR) (AID 2283385)
# Chain of Retinoic acid receptor RXR-alpha (Homo sapiens) (P19793 whole entry, looked up, the tested form may be a part): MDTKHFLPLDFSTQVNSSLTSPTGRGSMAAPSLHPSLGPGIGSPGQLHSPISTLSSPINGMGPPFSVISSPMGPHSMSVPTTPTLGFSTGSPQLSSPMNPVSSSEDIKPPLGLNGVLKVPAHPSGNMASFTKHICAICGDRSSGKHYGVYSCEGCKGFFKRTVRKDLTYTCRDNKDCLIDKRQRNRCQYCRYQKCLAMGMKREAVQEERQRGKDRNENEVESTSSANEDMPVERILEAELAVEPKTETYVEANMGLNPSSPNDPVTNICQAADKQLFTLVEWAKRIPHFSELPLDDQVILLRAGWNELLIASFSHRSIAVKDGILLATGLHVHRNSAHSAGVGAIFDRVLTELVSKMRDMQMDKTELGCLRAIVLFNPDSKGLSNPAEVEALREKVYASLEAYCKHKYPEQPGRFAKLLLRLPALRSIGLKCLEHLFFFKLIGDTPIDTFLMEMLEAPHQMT
# In short: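 Interaction of bait and prey reconstitutes a functional reporter, whose fluorescence was measured in HEK293T cells dosed with compound for 8 hours. Signal gain relative to DMSO defined the single endpoint.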
# [11] = target: Retinoic acid receptor RXR-alpha (Homo sapiens) (UniProt P19793); experiment: OT_NURR1_NURR1RXRa_1440: Odyssey Thera (OT) 24-hour HEK293T Protein Complementation Assay for Nurr1/retinoid X receptor (RXR) (AID 2283386)
# In short: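 Steps: fragment-tagged Nurr1 and RXRα expressed in HEK293T; compounds added; after 24 h, complemented reporter quantified by fluorescence intensity; signal increase over DMSO fitted as the single endpoint.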
# [12] = target: Bile acid receptor (Homo sapiens) (UniProt Q96RI1); experiment: OT_FXR_FXRSRC1_0480: Odyssey Thera (OT) 8-hour HEK293T Protein-Complementation Assay for Farnesoid X receptor/SRC-1 Co-activator (AID 2283383)
# Chain of Bile acid receptor (Homo sapiens) (Q96RI1 whole entry, looked up, the tested form may be a part): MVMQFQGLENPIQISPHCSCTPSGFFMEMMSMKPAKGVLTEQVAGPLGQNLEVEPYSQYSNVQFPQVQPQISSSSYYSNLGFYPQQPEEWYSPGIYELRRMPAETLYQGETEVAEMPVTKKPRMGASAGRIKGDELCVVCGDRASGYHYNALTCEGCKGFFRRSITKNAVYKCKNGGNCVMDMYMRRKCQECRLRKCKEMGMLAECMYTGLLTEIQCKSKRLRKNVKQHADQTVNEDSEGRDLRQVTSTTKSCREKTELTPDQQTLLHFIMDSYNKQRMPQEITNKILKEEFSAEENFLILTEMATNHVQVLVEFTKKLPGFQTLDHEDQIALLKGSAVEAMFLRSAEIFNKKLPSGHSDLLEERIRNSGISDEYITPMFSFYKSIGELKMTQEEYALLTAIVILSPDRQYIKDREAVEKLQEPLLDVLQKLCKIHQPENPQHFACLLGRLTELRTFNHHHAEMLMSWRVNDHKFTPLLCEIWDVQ
# In short: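 PCA, HEK293T, 8 h compound exposure; FXR–SRC-1 binding reconstitutes split reporter; fluorescence intensity; positive-direction fit vs DMSO.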
# [13] = target: Bile acid receptor (Homo sapiens) (UniProt Q96RI1); experiment: OT_FXR_FXRSRC1_1440: Odyssey Thera (OT) 24-hour HEK293T Protein-Complementation Assay for Farnesoid X receptor/SRC-1 Co-activator (AID 2283384)
# In short: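 Measures ligand-driven FXR–SRC-1 co-activator recruitment in HEK293T via fragment complementation, fluorescence intensity at 24 h. DMSO served as negative control and baseline for gain-of-signal fitting.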
# [14] = target: guinea pig Sigma Receptor, Non-selective Binding, SIGMAR1 (gene 100135589) (UniProt Q60492); experiment: NVS_OR_gSIGMA_NonSelective: NovaScreen (NVS) Nuclear Receptor Binding Assay for guinea pig Sigma Receptor, Non-selective Binding (AID 2283367)
# In short: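 Membranes from guinea pig brain incubated with radioligand and test chemical for 1 h, then filtered and scintillation-counted. Duplicate primary testing at 25 uM, with concentration-series follow-up for actives.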
# [15] = target: Nuclear receptor subfamily 1 group I member 2 (Homo sapiens) (UniProt O75469); experiment: NVS_NR_hPXR: NovaScreen (NVS) Nuclear Receptor Binding Assay for human Pregnane X Receptor (PXR) (AID 2283365);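 note: a drop in FRET signal versus DMSO baseline means the compound binds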
# Chain of Nuclear receptor subfamily 1 group I member 2 (Homo sapiens) (O75469 whole entry, looked up): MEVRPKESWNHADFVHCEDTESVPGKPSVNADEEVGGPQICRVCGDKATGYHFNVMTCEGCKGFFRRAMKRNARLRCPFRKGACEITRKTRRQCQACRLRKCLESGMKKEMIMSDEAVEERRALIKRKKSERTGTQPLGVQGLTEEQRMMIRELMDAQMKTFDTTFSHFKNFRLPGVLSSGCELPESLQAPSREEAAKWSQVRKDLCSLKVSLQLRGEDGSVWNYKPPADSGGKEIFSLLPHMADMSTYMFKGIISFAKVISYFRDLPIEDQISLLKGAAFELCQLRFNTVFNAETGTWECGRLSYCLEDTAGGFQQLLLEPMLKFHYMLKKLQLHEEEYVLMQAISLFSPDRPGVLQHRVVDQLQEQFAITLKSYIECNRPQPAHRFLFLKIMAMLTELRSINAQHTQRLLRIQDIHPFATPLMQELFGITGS
# In short: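 Human PXR binding measured by TR-FRET in a cell-free format, 2 h exposure. Single-concentration duplicates at 25 uM preceded concentration-response retests of actives; endpoint fitted positively relative to DMSO, loss of signal indicating binding.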
# [16] = target: rat Serotonin Transporter (SERT), Slc6a4 (gene 25553) (UniProt P31652); experiment: NVS_TR_rSERT: NovaScreen (NVS) Transporter Assay for rat Serotonin Transporter (SERT) (AID 2283375)
# In short: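 Radioligand binding with competitive displacement on rat forebrain membrane preparations, counted by filtration and scintillation after 1 h. Primary single-point duplicates at 25 uM; active chemicals followed up in concentration-response. DMSO served as baseline.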
smiles,measurement,setting,value
Oc1ccc(Cc2ccc(O)cc2)cc1,AC50,[1],10.1 µM (active)
same,AC50,[2],9.05 µM (active)
same,AC50,[3],25 µM (active)
Nc1c(Oc2ccccc2)cc(O)c2c1C(=O)c1ccccc1C2=O,outcome,[4],inactive
Oc1c(Br)cc(Br)cc1Br,outcome,[5],inactive
same,outcome,[6],inactive
same,outcome,[7],inactive
same,outcome,[8],inactive
same,outcome,[9],inactive
same,outcome,[10],inactive
same,outcome,[11],inactive
CC(=Cc1ccccc1)[N+](=O)[O-],outcome,[5],inactive
same,outcome,[6],inactive
same,outcome,[7],inactive
same,AC50,[8],16.6 µM (active)
same,AC50,[9],19.8 µM (active)
Oc1cc(Cl)c(Cl)cc1Cl,outcome,[5],inactive
same,AC50,[3],10.8 µM (active)
same,AC50,[7],75.1 µM (active)
same,AC50,[10],78.3 µM (active)
same,outcome,[10],inactive
same,AC50,[11],81.6 µM (active) and 83.4 µM (active)
CC(C)(C)c1ccccc1O,outcome,[1],inactive
same,outcome,[2],inactive
same,outcome,[7],inactive
same,outcome,[10],inactive
same,outcome,[11],inactive
O=C(O)COc1cc(Cl)c(Cl)cc1Cl,AC50,[5],7.47 µM (active)
same,outcome,[7],inactive
same,outcome,[12],inactive
same,outcome,[11],inactive
CCOCn1c(-c2ccc(Cl)cc2)c(C#N)c(Br)c1C(F)(F)F,outcome,[5],inactive
same,outcome,[6],inactive
same,AC50,[7],12.6 µM (active)
same,outcome,[8],inactive
same,outcome,[9],inactive
same,AC50,[12],12.3 µM (active)
same,AC50,[13],3.05 µM (active)
same,AC50,[10],9.59 µM (active)
same,AC50,[11],25.2 µM (active)
CCCCCCCCCCBr,AC50,[14],0.87 µM (active)
O=c1[nH]c(=O)n(Cl)c(=O)n1Cl,outcome,[15],inactive
same,outcome,[10],inactive
same,outcome,[11],inactive
C=CC(Cl)CCl (stereo not drawn),AC50,[15],5.06 µM (active)
same,outcome,[7],inactive
same,outcome,[10],inactive
same,outcome,[11],inactive
Cc1ccc(CCl)cc1,AC50,[16],16.6 µM (active)
CC(C)=CC1C(C(=O)OCc2cccc(Oc3ccccc3)c2)C1(C)C (stereo not drawn),AC50,[2],17.2 µM (active)
same,outcome,[7],inactive
same,outcome,[8],inactive
same,outcome,[9],inactive
same,outcome,[12],inactive
same,AC50,[13],12.3 µM (active)
same,outcome,[10],inactive
same,outcome,[11],inactive
O=S1OC[C@@H]2[C@H](CO1)[C@]1(Cl)C(Cl)=C(Cl)[C@@]2(Cl)C1(Cl)Cl (stereo partly drawn),AC50,[5],14.9 µM (active)
same,outcome,[6],inactive
same,AC50,[8],12.6 µM (active)
same,outcome,[9],inactive
same,AC50,[12],43.3 µM (active)
same,AC50,[13],68.1 µM (active)
same,AC50,[10],91.8 µM (active)
same,outcome,[11],inactive
O=C(Cl)OCCOCCOC(=O)Cl,AC50,[6],6.49 µM (active)
CC1(C)[C@H](C(=O)O[C@H](C#N)c2cccc(Oc3ccccc3)c2)[C@@H]1/C=C(\Cl)C(F)(F)F,outcome,[3],inactive
same,outcome,[7],inactive
same,outcome,[12],inactive
same,outcome,[13],inactive
OCC(c1ccc(Cl)cc1)c1ccc(Cl)cc1,outcome,[6],inactive
C=CCN=C=S,outcome,[8],inactive
same,outcome,[9],inactive
same,outcome,[12],inactive
same,outcome,[10],inactive
BrCC(Br)c1ccccc1 (stereo not drawn),outcome,[3],inactive
CN(N=O)C(N)=O,outcome,[7],inactive
same,outcome,[10],inactive
CC(C)(C)c1cc([N+](=O)[O-])cc(C(C)(C)C)c1O,outcome,[6],inactive
CCCSP(=S)(OCC)Oc1ccc(SC)cc1 (stereo not drawn),outcome,[7],inactive
same,outcome,[8],inactive
same,outcome,[9],inactive
same,AC50,[12],22.8 µM (active)
same,outcome,[13],inactive
CC(C)(C1CCC(O)CC1)C1CCC(O)CC1 (stereo not drawn),outcome,[6],inactive
CCOc1ccc(N)cc1,outcome,[7],inactive
same,outcome,[8],inactive
same,outcome,[9],inactive
same,AC50,[13],46.8 µM (active)
same,outcome,[10],inactive
same,outcome,[11],inactive
CN(C)C(=S)S,outcome,[7],inactive
same,outcome,[10],inactive
same,outcome,[11],inactive
Cc1cc(C)cc(C)c1,outcome,[7],inactive
same,outcome,[10],inactive
same,outcome,[11],inactive
Cc1cc(Cl)ccc1OCCCC(=O)O,outcome,[7],inactive
same,outcome,[12],inactive
same,outcome,[13],inactive
same,outcome,[10],inactive
same,outcome,[11],inactive
CCN(CCO)CCO,outcome,[7],inactive
same,outcome,[8],inactive
same,outcome,[9],inactive
same,outcome,[11],inactive
C=CC(=O)[O][Sn]([CH2]CCC)([CH2]CCC)[CH2]CCC,outcome,[6],inactive
COC(=O)Nc1cccc(OC(=O)Nc2cccc(C)c2)c1,outcome,[7],inactive
same,outcome,[13],inactive
same,outcome,[10],inactive
same,outcome,[11],inactive
O=C(NC(=O)c1c(F)cccc1F)Nc1cc(Cl)c(Oc2ncc(C(F)(F)F)cc2Cl)c(Cl)c1,outcome,[6],inactive
O=C(NC(=O)c1c(F)cccc1F)Nc1ccc(Cl)cc1,outcome,[7],inactive
same,outcome,[8],inactive
same,outcome,[9],inactive
same,outcome,[12],inactive
same,outcome,[13],inactive
same,outcome,[10],inactive
same,outcome,[11],inactive
OCCCCO,outcome,[12],inactive
same,outcome,[13],inactive
same,outcome,[10],inactive
same,outcome,[11],inactive
COC(=O)c1cc(Oc2ccc(Cl)cc2Cl)ccc1[N+](=O)[O-],outcome,[6],inactive
O=S(=O)(Oc1ccc(Cl)cc1)c1ccc(Cl)cc1,outcome,[6],inactive
Cc1cc(Cl)ccc1O,AC50,[7],63.8 µM (active)
same,outcome,[12],inactive
same,outcome,[13],inactive
same,outcome,[10],inactive
Clc1cccc(Cl)c1,outcome,[7],inactive
same,outcome,[11],inactive
O=C(O)COc1ccc(Cl)cc1,outcome,[7],inactive
same,outcome,[8],inactive
same,outcome,[9],inactive
same,outcome,[10],inactive
Oc1c(Cl)cc(Cl)cc1Cl,outcome,[7],inactive
OCCN(CCO)CCO,outcome,[10],inactive
same,outcome,[11],inactive
Nc1ccc(Br)cc1,outcome,[6],inactive
CNC(=O)O/N=C/C(C)(C)S(C)(=O)=O,outcome,[7],inactive
same,outcome,[8],inactive
same,outcome,[9],inactive
same,outcome,[11],inactive
N#CS,outcome,[11],inactive
N#Cc1cccnc1,outcome,[7],inactive
same,outcome,[8],inactive
same,outcome,[9],inactive
same,outcome,[13],inactive
same,outcome,[10],inactive
same,outcome,[11],inactive
O=c1nc(O)n(Cl)c(=O)n1Cl,outcome,[10],inactive
same,outcome,[11],inactive
O=c1[nH]c2ccccc2n1C1CCN(CCCC(c2ccc(F)cc2)c2ccc(F)cc2)CC1,outcome,[6],inactive

# — PubChem BioAssay (EPA / NIEHS)
